Hits are enriched below; roughly 2% of the tested compounds scored in any of these assays.
KKLEB cytotox = reduces viability of KKLEB cystic fibrosis airway cells. KKLEB CF airway cells viability, ATPlite luminescence, overnight; active compounds read low; cells stimulated with P. aeruginosa culture filtrate. activity change (cytotoxicity), % at 5 µM. actives 0.36% (n = 360,000). AID 602141;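 active means corrected activity change at or below -50% at 5 µM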
PAX8 inh HTS = PAX8 transcriptional activity inhibition; RMG-I TPO-luciferase reporter, SteadyGlo, 24 h; inhibition, % at 12.6 µM; actives 1.2% (n = 360,000);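 active means mean replicate inhibition at least 60% with every replicate also reaching 60%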;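 further: luciferase light reporting Pax8 driven TPO promoter activity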
CF NFkB block = blocks PAF-induced NF-kB reporter in cystic fibrosis cells | KKLEB NF-kB-GFP reporter, GFP fluorescence overnight | inhibition, % at 5 µM | actives 0.86% (n = 360,000) | AID 588850;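 active means at least 50% inhibition at 5 µM, scaled per plate between neutral and stimulator controls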;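 further: PAF is a Pseudomonas aeruginosa culture filtrate used as stimulus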
EWS-Fli inh = blocks EWS/Fli oncoprotein-driven transcription; A673 NR0B1-luciferase reporter, viability-normalised; inhibition, % at 12.6 µM; actives 0.67% (n = 350,000);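 active means mean inhibition of at least 50% after viability correction, with every replicate also passing that limit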;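 further: firefly luciferase signal divided by Alamar Blue viability fluorescence both relative to DMSO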
LGR2 inh = inhibitors of bursicon-induced Drosophila LGR2 receptor cAMP signaling. HEK293 LGR2, CRE-luciferase, bursicon-stimulated, 4 h. inhibition, % at 9.99 µM. actives 0.35% (n = 380,000);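 active means drop in luminescence signal, shown as inhibition above about 50% in the replicate tests, limit read from the data, passing the limit was not always enough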;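 further: agonist challenge used bursicon conditioned medium at about half maximal strength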
Shn3 3UTR inh = reduces Shn3 3'UTR luciferase signal in osteoblasts. Clone20 osteoblast Shn3 3'UTR firefly luciferase, 24 h. inhibition, % at 12.5 µM. actives 0.52% (n = 360,000);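 active means mean inhibition of at least 75% with every replicate also reaching 75%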
A number is an active result; i = inactive; ? = inconclusive; nt = no result shown; ! = not confirmed by another sample.

SMILES | KKLEB cytotox | PAX8 inh HTS | CF NFkB block | EWS-Fli inh | LGR2 inh | Shn3 3UTR inh
Cc1ccc(S(=O)(=O)N(C)C[C@@H]2OCCCC[C@@H](C)Oc3ccc(NC(=O)NC(C)C)cc3C(=O)N([C@@H](C)CO)C[C@@H]2C)cc1 | nt | i | nt | i | i | nt
C=CCn1c(NCCc2ccccc2)nc2c1c(=O)n(C)c(=O)n2C | i | nt | i | nt | nt | i
CO[C@H]1CN(C)C(=O)c2ccc(NC(=O)CC(F)(F)F)cc2OC[C@@H](C)N(S(=O)(=O)c2cn(C)cn2)C[C@@H]1C | nt | i | nt | i | i | nt
C[C@H]1CN([C@@H](C)CO)C(=O)CCCn2cc(nn2)CO[C@@H]1CN(C)Cc1cccnc1 | nt | nt | nt | i | i | nt
O=C1C=C(C2CCCCC2)C(=O)c2ccccc21 | i | i | 71 | i | ? | i
COc1ccc([Si](C)(C)[C@@H]2[C@@H](CCO)O[C@]3(C(=O)N(Cc4ccccc4)c4ccc(N5CCCCC5=O)cc43)[C@H]2C)cc1 | nt | i | nt | i | nt | nt
Cc1[nH]n(-c2ccccc2)c(=O)c1N=Nc1ccccc1O | i | 65.5 | i | i | i | 85.0
C=CCn1c(SCC(=O)c2[nH]c(C)c(C(=O)OC)c2C)nc2scc(-c3ccc(OC)c(OC)c3)c2c1=O | i | i | i | 60 | nt | i
O=C(NC(=S)Nc1ccccc1N1CCCC1)c1ccc([N+](=O)[O-])cc1 | i | i | i | nt | i | i
C[C@@H]1CCCCO[C@@H](CN(C)C(=O)Nc2ccc3c(c2)OCO3)[C@H](C)CN([C@@H](C)CO)C(=O)c2cc(NC(=O)Nc3ccccc3)ccc2O1 | nt | i | nt | i | i | nt
O=[N+]([O-])c1ccc(Sc2ccncn2)c([N+](=O)[O-])c1 | -55.4 | 105.5 | 89.9 | i | ? | i
COc1ccccc1Nc1c2c(nc3ccccc13)CCC2 | i | i | i | 62 | i | i
C[C@@H]1CN([C@@H](C)CO)C(=O)c2cc(NC(=O)CCC(F)(F)F)ccc2O[C@H]1CN(C)C | nt | i | nt | i | i | nt
NC(=O)c1[nH]cnc1N=NN(CCO)Cc1ccccc1 | i | 74 | i | i | i | i
CCn1cc(/C=C/c2cc[n+](C)cc2)c2ccccc21 | i | 77 | i | i | i | i
CO[C@@H](CN(C)C(=O)c1ccc2c(c1)OCO2)[C@@H](C)CN([C@H](C)CO)S(=O)(=O)c1ccc(F)cc1 | nt | nt | nt | i | i | nt
COc1ccccc1N(Cc1ccccc1)S(=O)(=O)c1cccc(C(=O)Nc2cc(C)ccn2)c1 | i | i | i | nt | 55 | i
COc1ccc(S(=O)(=O)Nc2ccc3c(c2)C(=O)N([C@@H](C)CO)C[C@@H](C)[C@@H](CN(C)Cc2ccccc2)O3)cc1 | nt | nt | nt | i | i | nt
O=C(/C=C/c1ccccc1)NC(NC(=S)Nc1ccc(Cl)cc1Cl)C(Cl)(Cl)Cl (centres undefined) | i | nt | i | nt | nt | i
C[C@@H]1CN([C@H](C)CO)C(=O)Cc2cc(NC(=O)Cn3cnnn3)ccc2O[C@H]1CN(C)S(C)(=O)=O | nt | i | nt | i | i | nt
COc1cc2nc(N3CCNCC3)nc(N)c2cc1OC | i | nt | i | nt | nt | i
C(=N\Nc1nncc2ccccc12)/c1ccccn1 | i | i | 66 | i | ? | i
O=C(Cc1nc2ccccc2[nH]1)c1cccc([N+](=O)[O-])c1 | i | 62 | i | i | ? | i
Cc1c(C(=O)NC(=S)Nc2ccccc2N2CCCC2)cccc1[N+](=O)[O-] | i | i | i | 77 | i | i
Cc1noc(C)c1NC(=O)N(C)C[C@H]1OCCCC[C@@H](C)Oc2ccc(NS(=O)(=O)c3cn(C)cn3)cc2C(=O)N([C@@H](C)CO)C[C@H]1C | nt | i | nt | i | i | nt
SMILES | KKLEB cytotox | PAX8 inh HTS | CF NFkB block | EWS-Fli inh | LGR2 inh | Shn3 3UTR inh
O=C(Nc1ccn(Cc2ccccc2F)n1)c1ccc(COc2ccc(Br)cc2)cc1 | -64 | nt | i | nt | i | i
C[C@@H]1CN([C@H](C)CO)C(=O)c2cc(C3=CCCCC3)cnc2O[C@@H]1CN(C)C(=O)Nc1ccc(F)cc1 | nt | i | nt | i | i | nt
Cc1ccc(CNC(=O)Cc2ccc(-n3cccc3)cc2)cc1 | i | i | i | nt | i | i
O=C(c1ccccc1F)N1CCCC(C(=O)N2CCN(c3ccccc3)CC2)C1 (centres undefined) | i | i | i | i | i | i
O=C1c2ccccc2C(=O)N1CCCCN(C(=O)c1cc([N+](=O)[O-])cc([N+](=O)[O-])c1)c1ccc(Cl)cc1 | i | 83 | i | i | i | i
O=C(Nc1ccc(C(F)(F)F)cc1)N1C[C@@H]2N[C@H](C1)C2c1ccc(/C=C/c2ccccc2)cc1 (some centres undefined) | nt | 90! | nt | i | i | nt
Cc1ccc(C(=O)OCC(=O)NCc2ccco2)cc1 | i | nt | i | nt | nt | i
O=C(NCC1CCCO1)C(c1ccncc1)N(Cc1cccs1)C(=O)CN1C(=O)c2ccccc2S1(=O)=O (centres undefined) | i | i | i | i | i | i
Cc1noc(C)c1S(=O)(=O)Nc1ccc2c(c1)C(=O)N([C@@H](C)CO)C[C@H](C)[C@H](CN(C)C(=O)Nc1cccc3ccccc13)O2 | nt | nt | nt | i | i | nt
O=[N+]([O-])c1cc(Cl)cc(/C=N\Nc2ccccn2)c1O | -92.8 | nt | 85.3 | nt | nt | 89.1
C[C@@H]1CN([C@H](C)CO)C(=O)c2cc(C#Cc3ccncc3)cnc2O[C@H]1CN(C)S(=O)(=O)c1ccccc1F | nt | nt | nt | i | i | nt
Cc1ccc(S(=O)(=O)Nc2ccc3c(c2)C(=O)N([C@H](C)CO)C[C@@H](C)[C@H](CN(C)C(=O)Nc2cccc4ccccc24)OCCCC[C@@H](C)O3)cc1 | nt | 79 | nt | i | i | nt
Cc1ccc(S(=O)(=O)N(C)C[C@@H]2OCCCC[C@H](C)Oc3ccc(NS(=O)(=O)c4ccc(F)cc4)cc3C(=O)N([C@@H](C)CO)C[C@@H]2C)cc1 | nt | i | nt | i | i | nt
C=C1C(=O)O[C@@H]2C[C@@H](C)[C@@H]3C=CC(=O)[C@@]3(C)[C@@H](OC(C)=O)[C@H]12 | nt | 102.3 | nt | 62.4 | 102.7 | nt
COc1cc(OC)c2c(-c3cccc(/C=C/c4ccc(F)cc4)c3)cc(=O)oc2c1 | i | i | i | i | i | i
Cc1ccc2c(c1)[C@H]1[C@H](CO2)[C@H](c2ccccc2)[C@]2(C)C(=O)Nc3cc(F)c(F)cc3C(=O)N12 | i | i | i | 58.8 | i | i
COc1ccc(N=C2S/C(=C\c3ccc(Cl)c([N+](=O)[O-])c3)C(=O)N2CCN(C)C)cc1 | i | i | i | 64.2 | ? | i
COc1ccc(S(=O)(=O)Nc2ccc3c(c2)C(=O)N([C@H](C)CO)C[C@@H](C)[C@H](CN(C)S(=O)(=O)c2ccc(Cl)cc2)OCCCC[C@H](C)O3)cc1 | nt | 83 | nt | i | i | nt
CC(C)CC#Cc1ccc2c(c1)O[C@H](CN(C)C(=O)Cc1ccccn1)[C@@H](C)CN([C@H](C)CO)S2(=O)=O | nt | nt | nt | i | i | nt
CCOc1ccccc1NC(=O)CN(c1ccc(OC)cc1)S(=O)(=O)c1c(C)noc1C | i | i | i | nt | nt | i
CC(C)NC(=O)Nc1cccc2c1O[C@@H](CN(C)Cc1ccc(Cl)c(Cl)c1)[C@@H](C)CN([C@H](C)CO)C2=O | nt | i | nt | nt | nt | nt
